RN4220 kill – kills Staphylococcus aureus RN4220; S. aureus RN4220 growth, OD600, 16 h; inhibition, % (no concentration beside the values); hit rate 0.33% among 330,000; AID 1259311; in the data active = inhibition above about 85%
TcdB GH inh – TcdB glycohydrolase inhibition; hit rate 0.24% among 350,000; AID 652162; P18177; inhibition, % at 9.99 µM; TcdB glycohydrolase enzymatic assay, plate reader; in the data active = inhibition above about 10%
Sa ugtP lethal – growth inhibition of S. aureus ugtP deletion strain; S. aureus RN4220 ugtP deletion, OD600 growth, 16 h; growth inhibition, % (no concentration beside the values); hit rate 0.54% among 330,000; AID 1259309; in the data active = growth inhibition above about 68%
Vc quorum ag – induces V. cholerae light production without autoinducers; V. cholerae BH1578 lux reporter, luminescence, 6 h; activation, % at 18.7 µM; hit rate 0.16% among 350,000; in the data active = activation mostly above about 9.7%, no sharp cut-off
Hits are given with their value; i = inactive; nt = no result given; + = active, no number. Shown are actives, neighbours in structure and some others; about 0.67% of the full set was active somewhere.

SMILES	RN4220 kill	TcdB GH inh	Sa ugtP lethal	Vc quorum ag
COc1ccc(C(=O)N2CC3(CC(c4ccc(Cl)cc4)=NO3)CC2C(=O)NCC(N)=O)cc1 (stereo not given)	i	nt	i	nt
CC1COC(=O)C(Cc2ccc(F)cc2)CC=CCC(CC(=O)NC(CO)Cc2ccccc2)C(=O)N1 (stereo not given)	i	nt	i	nt
COc1cccc(C(=O)NCC(=O)NN=C(C)Cc2ccccc2)c1	i	nt	i	nt
COc1ccccc1OCC(=O)Nc1ccc(-c2nnc(-c3ccco3)o2)cc1	i	12	i	i
C=CCN1C(=O)/C(=C/c2cccs2)SC1=NS(=O)(=O)c1ccc(F)cc1	i	nt	i	nt
CCCCn1c(=O)c(C(=O)Nc2ccccc2S(N)(=O)=O)c(O)c2ccccc21	93	nt	i	i
CCCCCCCC(=O)NNC(=O)c1c(O)c2ccccc2n(CCC)c1=O	98	i	i	i
COc1ccc(C2CC(=O)C=C(c3ccc4c(c3)OCCO4)C2)cc1 (stereo not given)	i	nt	i	nt
CC[n+]1c(/C=C/N(C)c2ccccc2)n(-c2ccccc2)c2ccc(-c3nc4ccccc4s3)cc21	100	nt	101	i
O=C(Nc1ccc(Cl)cc1)c1cc2c(cc1O)[nH]c1ccccc12	95	i	98	i
CCCCCn1c(=O)c(C(=O)Nc2cnccn2)c(O)c2ccccc21	i	i	99	i
O=C(c1cn(-c2ccccc2)nc1-c1cccs1)N1CCN(c2ccccc2)CC1	i	nt	i	i
COc1cccc(C(=O)NC(=S)Nc2ccc(N3CCCC3)cc2)c1	i	nt	86.8	i
COc1ccccc1-c1cn[nH]c1-c1ccc(OCc2ccc(F)cc2)cc1O	i	i	i	i
FC(F)(F)c1ccccc1C=Nn1c(COc2ccccc2)n[nH]c1=S	i	nt	i	nt
CN(C)C=Nc1c(C#N)cnn1-c1ccc(C(F)(F)F)cn1	i	nt	i	nt
CCCCOc1ccc(/C=C/C(=O)OCC(=O)NC2CCS(=O)(=O)C2)cc1OCC (stereo not given)	i	i	92.4	i
Cc1cc(=O)[nH]c(NN=Cc2ccc([N+](=O)[O-])cc2)n1	i	nt	i	nt
NC(=O)c1cc[n+](CC2=C(C(=O)O)N3C(=O)[C@@H](NC(=O)C(c4ccccc4)S(=O)(=O)[O-])[C@H]3SC2)cc1 (stereo not given in full)	nt	nt	nt	i
O=C(Nc1nnc(-c2ccccc2Cl)o1)c1ccco1	i	nt	i	i
Cc1nc2c(C)cccn2c1C(=O)NN=Cc1ccccc1[N+](=O)[O-]	i	nt	i	nt
O=C(CN1c2ccccc2Sc2ccccc21)NNC(=O)Nc1ccc(Cl)c(Cl)c1	100	i	101	i
C=C1CCC(C)C(C)(CCC2=CCOC2=O)CC=CC=C1C(=O)O (stereo not given)	i	nt	i	nt
COc1c(N2CCNC(C)C2)c(F)cc2c(=O)c(C(=O)O)cn(C3CC3)c12 (stereo not given)	100.2	nt	99.5	nt
COC(=O)Cc1ccc(NC(=S)NCc2ccc(OC)cc2)cc1	i	23	i	i
SMILES	RN4220 kill	TcdB GH inh	Sa ugtP lethal	Vc quorum ag
Cc1c(O)c(C)c2c(c1O)C(=O)CC(c1ccccc1)O2 (stereo not given)	i	nt	i	nt
O=C(Nc1ccc(Cl)c(Cl)c1)OCc1cccnc1	100	nt	100	i
Cc1cc(NC(=O)CCCN2C(=O)c3cccnc3C2=O)no1	i	nt	i	i
O=c1cc(NCc2ccco2)c2ccccc2o1	i	nt	i	25.8
Cc1nn(-c2ccccc2)c(Cl)c1/C=C1\SC(=S)NC1=O	100	nt	99	i
Cc1ccc(C(=O)C=CNc2ccc(C)c(C)c2)cc1	i	nt	i	nt
COc1ccc2cc(C=NO)c(Cl)nc2c1	i	nt	i	nt
CC1CCc2cc(F)cc3c(=O)c(C(=O)O)cn1c23 (stereo not given)	96.6	i	99.3	i
CC(C)=CCCC1=CCC(C=NNC(N)=O)C(C)C1 (stereo not given)	i	nt	93.2	nt
CCn1c(C)c(C(C)=O)c(N2CCN(c3cccc(Cl)c3)CC2)nc1=S	i	nt	i	i
O=C(NN=Cc1ccc([N+](=O)[O-])o1)c1ccc2c(c1)OCO2	87.7	nt	97.7	nt
C=C(C)COc1ccc(-c2[nH]ncc2-c2ccccc2)c(O)c1	i	nt	83.9	i
Nc1nnc(C=Cc2ccccc2)s1	i	nt	i	nt
N#CC(=NNc1cccc(Cl)c1)C(=O)c1ccccc1	100	nt	100	nt
CCc1cc(=S)n2c([nH]c3ccccc32)c1C#N	i	nt	i	i
CC(=O)C(Sc1nn(C)c(=S)s1)C(=O)Nc1ccccc1 (stereo not given)	i	nt	i	25
CC(=O)OCC1=C(C(=O)O)N2C(=O)C(NC(=O)c3ccc(COc4cccc(Cl)c4Cl)o3)C2SC1 (stereo not given)	100.3	i	100.5	i
CC(C)(C)OCC(O)CN1CCN(C(=O)c2ccccc2)CC1 (stereo not given)	i	11.8	i	i
Cc1cc(C(=O)NCC(=O)O)c(C)o1	i	i	i	i
COc1cccc(-n2ccnc2SCC(=O)NCc2ccccc2)c1	i	nt	i	25
O=C(Nc1n[nH]c(=S)s1)c1ccco1	i	i	i	i
CCN1C(=O)N(CC)C(=O)C2(Cc3ccccc3N3CCN(c4ccccc4)CC32)C1=O (stereo not given)	i	i	88.5	i
Cc1ccc(NC(=O)C2=C(c3ccccc3)S(=O)(=O)CCS2(=O)=O)cc1	i	i	100.2	i
CN1CCN(c2ccc(NC(=S)NC(=O)c3cccc4c(Cl)cccc34)cc2)CC1	i	i	97.8	i
O=C(NN=Cc1ccc([N+](=O)[O-])o1)c1cc(-c2cccc(Br)c2)nc2ccccc12	115.4	nt	100.3	nt
SMILES	RN4220 kill	TcdB GH inh	Sa ugtP lethal	Vc quorum ag
CC(=O)Nc1ccc(S(=O)(=O)N2CCCC(C(=O)O)C2)cc1 (stereo not given)	i	18	i	i
COc1ccc(C=NNC(=O)c2cccc([N+](=O)[O-])c2)cc1OS(=O)(=O)c1ccccc1	i	nt	i	nt
CCCCN1C(=N)N(C(CCC)CN2CCCC2CN2C(N)=NCC2Cc2ccccc2)CC1Cc1ccccc1 (stereo not given)	i	nt	98	nt
O=C(O)CCCCCN1C(=O)C(O)=C(C(=O)C=Cc2ccccc2)C1c1ccccc1[N+](=O)[O-] (stereo not given)	i	nt	i	nt
CCOC(=O)c1cn(C2CC2)c2c(F)c(NCCCN(C)C)c(F)cc2c1=O	i	i	i	i
CCCc1ccc(Oc2cn[nH]c2-c2ccc(O)cc2O)cc1	i	nt	90.1	i
c1ccc2c(CCN3CCNCC3Cc3cccc4ccccc34)cccc2c1 (stereo not given)	i	nt	i	nt
CC(=O)C(Sc1nc(N(C)C)nc(N(C)C)n1)C(=O)Nc1ccccc1 (stereo not given)	i	i	i	i

From PubChem
